Measurements: PubChem BioAssay AID652010 (The Scripps Research Institute Molecular Screening Center, 2013)
Out of some 370,000 compounds screened, about 4,100 (1.1%) were called active. The sample holds actives, similar compounds and a random draw of the others, so the mix is not that of the screen. Unmarked numbers belong to inactive results.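 Rule for the calls: active = inhibition above the mean over all tested compounds plus 3 SD (cut at about 3.6% in these data); inactive = the rest.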

assay: DAX1 (NR0B1) inhibitors on StAR promoter, primary screen, cell-based, luminescence, SF-1 (NR5A1), full-length DAX-1 (AID 652010); settings: HEK293T StAR-luciferase reporter, SF-1/DAX-1 repression relief; at 6.8 µM; active compounds read high;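 note: 0% = DAX-1 cells with DMSO and 100% = cells lacking DAX-1 with DMSO; higher inhibition means more luminescence from relief of DAX-1 repression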

Row | Structure (SMILES) | inhibition
1 | COc1ccc(-n2c(SCC(=O)Nc3ccc(C)c(Cl)c3)nc3ccccc3c2=O)cc1 | -1.67%
2 | COc1ccc(C(=O)C2CCCN(C(=O)c3cc(C)on3)C2)cc1F (stereo not given) | -0.49%
3 | CCOC(=O)N1CCN(C(=O)C2CCN(S(C)(=O)=O)CC2)CC1 | 0.3%
4 | CC(C)(C)c1ccc(S(=O)(=O)NCC2CCN(C(=O)C(=O)c3cc4ccccc4o3)CC2)cc1 | -1.6%
5 | CC(=O)Nc1nc2ncccn2c1-c1ccc(C(F)(F)F)cc1 | -0.41%
6 | COc1cccc(CNC(=O)[C@H]2CCCN2C(=O)[C@H]2CCCN2C(=O)C2CCCCC2)c1 | -1.49%
7 | Cc1ccc(C)c(-n2ccnc2SCC(N)=O)c1 | -0.07%
8 | O=C(NC1CCc2ccccc21)C12CN(Cc3ccccc3)CC1C(c1cccc([N+](=O)[O-])c1)=NO2 (stereo not given) | -0.99%
9 | Cc1ccccc1NC(=O)COC(=O)c1ccc(Sc2ncn[nH]2)c([N+](=O)[O-])c1 | 2.48%
10 | CC(CNC(=O)c1ccc(N)cc1)NC(=O)c1ccc(N)cc1 (stereo not given) | 0.06%
11 | COc1cccc(-c2nc3cc(C)ccc3o2)c1 | 4.5% (active)
12 | c1ccc2[nH]c(-c3nc4ccccc4[nH]3)nc2c1 | 5.77% (active)
13 | CC(=O)N1CCc2cc(S(=O)(=O)NCCC(=O)N3CCCC3)ccc21 | -1.5%
14 | O=C(NCC1(N2CCCCC2)CCCCC1)c1cccc(S(=O)(=O)Nc2ccccc2Cl)c1 | 3.28%
15 | OC(c1ccccc1)(c1ccccc1)C1CCN(CCCOc2ccc(-c3ccsc3)cc2)CC1 | -0.82%
16 | Cc1nn(-c2ccccc2)c2c1C(c1cccc([N+](=O)[O-])c1)N(c1ccccc1)C(=O)N2 (stereo not given) | -0.06%
17 | CN1CCN(C(=O)c2ccc(-c3ccc(Br)cc3)o2)CC1 | 4.56% (active)
18 | CC(C)c1ccc(NS(=O)(=O)c2cn(C)c(=O)n(C)c2=O)cc1 | 1.86%
19 | Cc1cc(NS(=O)(=O)c2ccc(NC(=O)CSc3nnc(SCc4ccc(F)cc4)s3)cc2)nc(C)n1 | -0.01%
20 | COc1cccc(NC(=O)CCc2nnc3ccc(N4CCC(C)CC4)nn23)c1 | -0.5%
21 | CCc1nonc1NC(=O)c1oc2ccc(Cl)cc2c1C | 0.27%
22 | O=C(CSc1nnc2n1CCCN2)c1ccccc1 | 0.61%
23 | Cc1nn(C(=O)c2ccoc2C)c(N)c1-c1ccccc1 | 3.82% (active)
24 | COc1ccc(C(=O)OCC(=O)Nc2cc(C)on2)cc1F | -1.4%
25 | CCOC(=O)[C@]12CCCC=C1N(CCCOC)C(=O)[C@@H]2CC(=O)N1CCOCC1 | -0.49%
26 | C/C(Cc1ccccc1)=N\NC(=O)CNC(=O)c1ccc2c(c1)OCCO2 | 0.38%
27 | COc1cc(OC)c(C(=O)NNC(=O)c2ccccc2-n2cccc2)cc1OC | 0.07%
28 | Cn1nc(-c2ccccc2)c(CSc2cccc(Cl)c2)c1Cl | -0.99%

Row | Structure (SMILES) | inhibition
29 | C=C(C)C#CC(Cc1ccccc1)NCC1CC1 (stereo not given) | -0.89%
30 | CC(C)(C)c1cnnn1-c1ccc([N+](=O)[O-])cc1 | 0.31%
31 | Cc1nc(N)sc1N=Nc1c(C)n(C)n(-c2ccccc2)c1=O | 0.04%
32 | C/C(=N\NC(=O)c1ccc(NS(=O)(=O)c2cccs2)cc1)c1ccc2ccccc2c1 | 0.35%
33 | COc1ccccc1-c1nnc(NC(=O)c2ccc3ncsc3c2)o1 | 0.87%
34 | CCOC(=O)c1c(C)[nH]c(C2=NNC(=NC(C)COC)SC2)c1C (stereo not given) | 4.39% (active)
35 | Cc1c(C(=O)Nc2ccccn2)oc2ccc(Br)cc12 | 8.27% (active)
36 | COc1ccc(-c2cn3ccsc3n2)cc1 | 4.57% (active)
37 | COc1ccc(/C=C/C(=O)Nc2ccc(C34CC5CC(CC(O)(C5)C3)C4)cc2)cc1OC | 8.95% (active)
38 | Cc1ccsc1C(=O)OCC(=O)NCCc1ccccc1 | 3.66% (active)
39 | COc1ccc(-n2c(SCC(=O)Nc3ccc4c(c3)OCCO4)nnc2-c2ccc(Cl)cc2)cc1 | 0.07%
40 | O=C(O)c1ccc(N/N=C/c2cn(-c3ccccc3)nc2-c2cccs2)cc1 | 6.23% (active)
41 | COc1ccc(CCNC(=O)CSc2nc3c([nH]2)c(=O)n(C)c(=O)n3C)cc1 | 0.31%
42 | O=S(=O)(c1cccs1)N1CCCc2nc(-c3ccc(Br)cc3)ccc21 | 0.56%
43 | Cc1ccc(-c2nc3c(C)cc(Br)cn3c2Cc2ccccc2)cc1 | -0.26%
44 | COc1ccc(Nc2nc(N)nc(CSC(=S)N3CCC(C)CC3)n2)cc1 | 0.59%
45 | COc1cccc(C(NC(C)=O)c2nc(-c3cnc4ccccc4c3)cs2)c1 (stereo not given) | -0.06%
46 | CC(C)(C)NS(=O)(=O)c1ccc(NC(=O)C2CCCO2)cc1 (stereo not given) | -0.07%
47 | Cc1cccc(N(CC(=O)Nc2ccc(-c3nc4ccc(C)cc4s3)cc2)S(C)(=O)=O)c1 | 1.57%
48 | O=C1C(=O)N(c2ccccc2)C(c2ccccc2)C1c1ccccc1 (stereo not given) | -0.52%
49 | COC(=O)c1ccc(NC(=S)NN2CCOCC2)cc1 | 1.02%
50 | CCC(C)[C@@H](C(=O)OC)N(CCc1cn(Cc2ccccc2)nn1)S(=O)(=O)c1ccccc1Br (stereo not given in full) | -0.61%
51 | Fc1ccccc1-c1cc2cc3c(cc2cn1)OCO3 | 1.9%
52 | CS(=O)(=O)N(CC(=O)N/N=C/c1ccccn1)c1ccc(Oc2ccccc2)cc1 | -0.11%
53 | O=C(c1ccc(Cl)c(S(=O)(=O)N2CCCCC2)c1)N1CCCCCC1 | -3.11%
54 | COC(=O)[C@]12C[C@H](CC(=O)NCCc3ccccc3OC)C(=O)N(Cc3ccco3)C1=C[C@H](C(C)C)O[C@@H]2C1CC1 | -0.45%
55 | O=C(CSc1nnc(COc2ccccc2)n1Cc1ccco1)c1ccc2ccccc2c1 | -1.45%
